# Most compounds without a hit are left out; they make up all but 1.1% or so of the library.
# GalR3 antag – human GalR3 antagonism. O60755. HEK293 GalR3-CNG cAMP membrane potential fluorescence; galR3 body fused to GalR1 C-terminus. inhibition, % at 3 µM. 360,000 compounds, 0.44% hits;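 active means inhibition above the screen-wide average plus 3 SD, cut at about 13% in these data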;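 further: forskolin and galanin both at EC90 stimulate the cells; cAMP rise reported by CNG channel membrane potential dye signal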
# LRH-1 inv ag – suppresses constitutive activity of human LRH-1. 360,000 compounds, 0.13% hits. inhibition, % at 3.6 µM. O00482. HEK293T StAR-luciferase reporter, LRH-1 transfected, 24 h;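 active means inhibition above the mean inhibition of all tested compounds plus 3 SD, cut at about 73% in these data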
# SRC1 inh – human NCOA1 inhibition; Q15788; HEK293 GAL4-SRC1 luciferase reporter, luminescence; inhibition, % at 3.6 µM; 360,000 compounds, 0.12% hits;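 active means inhibition above the campaign mean plus 3 SD, with each screening campaign given its own cutoff, cut at about 60% in these data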
# NCOA2 inhibitor – human SRC2 (NCOA2) inhibition; 370,000 compounds, 0.17% hits; HEK293 GAL4-SRC2 luciferase reporter, luminescence; inhibition, % at 9 µM; Q15596;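 active means inhibition above the mean inhibition of all tested compounds plus 3 SD, set per campaign, cut at about 52% in these data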
# NCOA3 inh – inhibits human SRC3 coactivator. Q9Y6Q9. HEK293 GAL4-SRC3 luciferase reporter, luminescence. inhibition, % at 3.6 µM. 360,000 compounds, 0.17% hits. AID 588352;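 active means inhibition above a per-campaign cutoff, the mean of all compounds plus 3 SD, cut at about 60% in these data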;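 further: higher means less SRC3-driven luciferase light from the GAL4 reporter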
# NR2F2 inh – blocks human COUP-TFII nuclear receptor | inhibition, % at 8.6 µM | HEK293T NGFI-A luciferase reporter, luminescence | 370,000 compounds, 0.7% hits | P24468;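 active means inhibition above a per-plate cutoff, mean inhibition of test wells between control levels plus 3 SD, cut at about 38% in these data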;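 further: cells cotransfected with COUP-TFII expression vector driving the NGFI-A reporter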
# A number is an active result; – = inactive; · = not tested or not shown.
SMILES,GalR3 antag,LRH-1 inv ag,SRC1 inh,NCOA2 inhibitor,NCOA3 inh,NR2F2 inh
CC(=NNC(=S)Nc1cccc(C)c1)c1ccccn1,–,86,73,–,72,–
CCOC(=O)COc1ccc(S(=O)(=O)NCc2ccco2)cc1,–,–,–,–,–,–
C#CC(=O)N(c1cccc(OC)c1)C(C(=O)NC1CCCC1)c1cccs1 (stereo not drawn),–,81.3,–,–,–,–
CCCCC(=O)NC(c1ccc(Cl)cc1)c1ccc2cccnc2c1O (stereo not drawn),–,84,–,–,–,–
O=c1c2ccccc2n(Cc2ccno2)n1[C@@H](Cc1ccccc1)Cn1cc(-c2ccc(-c3ccccc3)cc2)nn1,·,·,·,–,·,–
O=S1(=O)c2c(NCc3ccco3)cccc2Oc2ccccc2CN1Cc1cn(Cc2ccc(C(F)(F)F)cc2)nn1,·,·,·,–,·,–
CCN1CCN(Cc2ccc(NC(=O)c3ccc(C)c(NC(=O)c4ccc5n[nH]nc5c4)c3)cc2C(F)(F)F)CC1,–,–,–,–,–,–
Cc1ccc(C(C)C)c(OCc2ccc(C(=O)N/N=C/c3ccc(O)cc3O)cc2)c1,23.2,–,67.0,64.1,70.2,–
NC(=O)C(C(=O)/C=C/c1ccc(Cl)cc1)=C1SCCS1,–,–,–,–,66,–
Cc1ccc2nc(-c3ccc(NC(=O)CSc4nnc(-c5cc(C)[nH]n5)n4N)cc3)sc2c1,·,·,·,–,·,–
CCN(CC)c1ccc(/C=N/NC(=O)c2c(Cl)cnn2C)c(O)c1,–,–,–,–,76,–
O=C(CCl)NC(Cc1ccccc1)c1ccccc1 (stereo not drawn),–,–,–,57,–,–
Clc1cccc(N2CCN(CCNc3nc4ccccc4n4cnnc34)CC2)c1,·,–,–,·,–,·
CCCC(=O)NC(c1ccccc1OC)c1ccc2cccnc2c1O (stereo not drawn),·,80,–,·,–,·
c1csc(CNc2ccc3c(c2)OCCO3)c1,–,–,–,–,–,64
CN(C)CCOc1ccc2c(c1)C(=O)C(=Cc1ncc([N+](=O)[O-])n1C)C2,–,82.2,–,–,–,–
CCn1c(Oc2ccccc2F)nc2c1c(=O)n(C)c(=O)n2C,–,–,68.4,59.3,–,–
CCC1(O)C(=O)OCc2c1cc1n(c2=O)Cc2cc3c(N)cccc3nc2-1 (stereo not drawn),–,91.9,–,–,79.6,–
COc1cc(Nc2nc(-c3ccccc3)c3cc(C)ccc3n2)cc(OC)c1OC,–,–,–,93,–,–
OCCCNc1cc(-c2ccnc(Nc3cccc(Cl)c3)n2)ccn1,–,96.4,85.5,65.0,86.6,60.5
C#CCNC(=O)C[C@H]1C[C@@]2(C(=O)OC)C(=C[C@H](C(C)(C)C)O[C@@H]2C)N(Cc2ccco2)C1=O,·,·,·,–,·,–
O=C(Nc1nc(-c2ccccc2)cs1)C1CCCN(S(=O)(=O)c2ccccc2)C1 (stereo not drawn),–,–,–,–,–,44.0
O=[N+]([O-])c1ccc(NC(c2ccccc2)c2ccc3cccnc3c2O)cc1 (stereo not drawn),–,–,72.7,–,86.7,–
COc1ccccc1NC(=S)NN=C(C)c1ccccn1,–,82,65,–,–,–
CCN(CC)Cc1c(O)ccc2c([N+](=O)[O-])c(C)n(-c3ccc(OC)cc3)c12,–,–,61,–,–,–
SMILES,GalR3 antag,LRH-1 inv ag,SRC1 inh,NCOA2 inhibitor,NCOA3 inh,NR2F2 inh
COc1ccc(/C=C2\CN(Cc3ccccc3)C/C(=C\c3ccc(OC)c(O)c3)C2=O)cc1O,–,–,–,52,–,–
O=C(Nc1ccccc1)c1ccc(S(=O)(=O)NCc2cccnc2)cc1,–,–,–,–,–,–
CC(C)(C)NC(=O)[C@H](c1cccnc1)N(C(=O)c1ccco1)c1ccc(C(C)(C)C)cc1,·,·,·,·,·,–
C#CCN1CC(N(C)CCOC(=O)c2ccc(OC)c(OC)c2)CS1(=O)=O (stereo not drawn),·,·,·,–,·,–
CN(C)S(=O)(=O)c1cccc(C(=O)N/N=C\c2ccnc3ccccc23)c1,·,·,·,–,·,–
O=C1CCC[C@H]2C[C@H](NCc3cccnc3)CC[C@]23CCCN13,·,·,·,·,·,–
COc1cccc(N2CCN(CC(=O)N(C)Cc3ccccc3Cl)CC2)c1,·,·,·,–,·,–
CC(C)(C)c1ccc(S(=O)(=O)N2CCCC2C(=O)N2CCN(c3ccccc3)CC2)cc1 (stereo not drawn),·,·,·,–,·,–
CCC1(OC(=O)CN(C)C)C(=O)OCc2c1cc1n(c2=O)Cc2cc3c(N)cccc3nc2-1 (stereo not drawn),·,84.6,–,·,69.4,·
O=C(COC(=O)Cc1c(Cl)cccc1Cl)NCC1CCCO1 (stereo not drawn),14.4,–,–,–,–,–
OC[C@@H]1CN(Cc2ccc(-c3ccccc3)cc2)C[C@H](n2cnc3c(NCc4ccco4)ncnc32)O1,–,–,–,–,–,52
COc1cccc(-c2ccc(-c3noc(-c4ccccc4F)n3)c(OC)n2)c1,–,–,–,–,–,–
CS(=O)(=O)c1nc(-c2ccccc2)cc(C(F)(F)F)n1,22.9,–,–,–,–,–
CCCC(=O)NC(c1ccc(Cl)cc1Cl)c1ccc2cccnc2c1O (stereo not drawn),–,–,–,–,–,–
CCCCc1ccc(NC(=O)c2ccc(NS(C)(=O)=O)cc2)cc1,–,–,–,–,–,–
CCCC(=O)NC(c1ccc(Cl)cc1)c1ccc2cccnc2c1O (stereo not drawn),–,77,–,–,–,–
Cc1ccc2cccc(NS(=O)(=O)c3ccccc3)c2n1,–,·,·,75,·,–
CCCC(=O)Nc1cccc(NC(=O)c2ccccc2Br)c1,–,–,–,52,–,–
Cc1cccc(/C=C(\c2nc3ccccc3[nH]2)S(=O)(=O)c2ccccc2)c1,–,–,–,64.3,–,–
CCCc1c(-c2ccccc2OC)ncn1CCc1ccccc1OC,–,·,·,–,·,–
Nc1nnc(SCc2nc3scc(-c4ccccc4)c3c(=O)[nH]2)s1,–,–,–,–,–,–
CC(C)(C)c1ccc(-c2nnc(SCC(=O)Nc3ccc(S(=O)(=O)Nc4nccs4)cc3)n2-c2ccc(Cl)cc2)cc1,·,·,·,–,·,–
Cc1ccc(S(=O)(=O)c2cccc(S(=O)(=O)N3CCOCC3)c2)cc1S(=O)(=O)N1CCOCC1,–,–,–,–,–,–
CCn1c(SCC(=O)Nc2ccccc2OC)nc2ccccc2c1=O,–,–,–,–,–,–
COc1ccc(C2C(O)C(c3c[nH]c4ccccc34)=NN2C(=O)CCl)cc1 (stereo not drawn),–,–,–,72.7,–,–
COc1ccc(C(=O)C[n+]2ccc3c(c2)nc(Cc2ccccc2)n3C)cc1,·,·,·,–,·,–

# Assay outcomes deposited in PubChem BioAssay by The Scripps Research Institute Molecular Screening Center.
